# Fam108B inh: blocks mouse Fam108B hydrolase in RBBP9 counter-screen; recombinant Fam108B, FP-Rh probe fluorescence polarization; inhibition, % at 9.51 µM; actives 0.33% (n = 300,000);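 active = inhibition above the screen mean inhibition plus 3 SD, computed separately per campaign, cut at about 18% in these data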;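 note: inhibitors lower polarization as less probe binds the enzyme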
# PREPL inhibitor: inhibitors of human prolyl oligopeptidase-like enzyme PREPL | Q4J6C6 | AID 2751 | actives 0.68% (n = 320,000) | inhibition, % at 5.96 µM | recombinant PREPL, fluorescence polarization activity-based probe;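 note: 0% = enzyme with DMSO and 100% = wells lacking enzyme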
# PME-1 inh: PME-1 (human) inhibition | Q9Y570 | recombinant PME-1, FP-Rh probe fluorescence polarization | inhibition, % at 5.9 µM | AID 2130 | actives 0.53% (n = 320,000);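 active = inhibition above the campaign mean of all compounds plus 3 SD, cut at about 26% in these data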;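 note: competitive labeling of PME-1 active site by serine hydrolase directed probe; 0% = PME-1 with DMSO and 100% = wells lacking PME-1 enzyme; inhibitors block probe labeling so polarization falls and inhibition rises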
# Target sequence (Q9Y570 whole entry, looked up): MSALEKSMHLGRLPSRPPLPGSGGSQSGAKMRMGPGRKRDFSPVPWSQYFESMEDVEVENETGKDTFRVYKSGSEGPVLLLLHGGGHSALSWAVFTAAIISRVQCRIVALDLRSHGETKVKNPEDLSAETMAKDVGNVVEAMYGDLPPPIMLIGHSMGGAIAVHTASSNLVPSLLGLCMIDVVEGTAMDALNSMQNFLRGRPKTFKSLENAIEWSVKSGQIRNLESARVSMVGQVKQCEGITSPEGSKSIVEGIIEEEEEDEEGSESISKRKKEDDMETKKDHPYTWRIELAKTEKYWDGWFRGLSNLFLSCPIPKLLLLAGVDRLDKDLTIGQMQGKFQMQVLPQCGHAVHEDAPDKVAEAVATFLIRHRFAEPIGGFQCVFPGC
# LYPLA2 counter: LYPLA2 (human) inhibition in PME1 counter-screen | recombinant LYPLA2, FP-Rh probe fluorescence polarization | inhibition, % at 5.9 µM | actives 0.38% (n = 320,000);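 active = inhibition above the screen-wide mean plus 3 SD, limit set per campaign, cut at about 26% in these data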;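 note: 0% = LYPLA2 with DMSO and 100% = wells lacking LYPLA2 enzyme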
# LYPLA1 counter: blocks human lysophospholipase 1, a PME1 counter-screen; actives 0.16% (n = 320,000); recombinant LYPLA1, FP-Rh probe fluorescence polarization; O75608; inhibition, % at 5.9 µM;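 active = inhibition above the mean of all tested compounds plus 3 SD, set per campaign, cut at about 14% in these data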;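 note: inhibitors block serine hydrolase probe labeling of LYPLA1 so polarization falls; 0% = enzyme with DMSO and 100% = wells lacking LYPLA1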
# Target sequence (O75608 whole entry, looked up): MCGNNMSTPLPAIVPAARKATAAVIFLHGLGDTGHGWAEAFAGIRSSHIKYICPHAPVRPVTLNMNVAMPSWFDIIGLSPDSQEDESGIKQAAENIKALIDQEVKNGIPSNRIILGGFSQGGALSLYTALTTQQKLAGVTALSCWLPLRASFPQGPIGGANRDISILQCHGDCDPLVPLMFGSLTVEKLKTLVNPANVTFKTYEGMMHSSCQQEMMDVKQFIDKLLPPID
# LYPLA1 conf: counter-screen for PME1 inhibitors: confirmation of human LYPLA1 inhibitors; recombinant LYPLA1, FP-Rh probe fluorescence polarization; shares compounds with LYPLA1 counter; AID 2233; inhibition, % at 5.9 µM; actives 69% (n = 480);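 active = mean inhibition across replicates above the hit cutoff set in the primary screen, cut at about 15% in these data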;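 note: loss of FP-Rh probe labeling of LYPLA1 seen as lower polarization; 0% = LYPLA1 with DMSO and 100% = wells lacking LYPLA1 enzyme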
# LYPLA2 confirm: counter-screen for PME1 inhibitors: confirmation of human LYPLA2 inhibitors; shares compounds with LYPLA2 counter; recombinant LYPLA2, FP-Rh probe fluorescence polarization; inhibition, % at 5.9 µM; actives 72% (n = 1,100);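 active = mean inhibition across replicates above the hit cutoff set in the primary screen, cut at about 26% in these data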;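 note: blocked labeling of the enzyme by serine hydrolase FP-Rh probe lowers polarization; 0% = enzyme with DMSO and 100% = wells lacking LYPLA2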
# LYPLA2 ABPP: inhibitors of human LYPLA2; AID 652029; rhLYPLA2 in mouse brain proteome, gel ABPP FP-Rh; actives 30% (n = 150); shares compounds with LYPLA2 counter; inhibition, % at 20 µM;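 active = inhibition of LYPLA2 enzyme probe labeling above about 50%, limit read from the data; inactive = inhibition below that limit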;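 note: loss of FP-Rh probe labeling of the LYPLA2 gel band measured as band density; 0% = DMSO only control band and 100% = blank gel background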
# PREPL inh cf: confirmation of human PREPL enzyme inhibitors | shares compounds with PREPL inhibitor | recombinant PREPL, fluorescence polarization activity probe | inhibition, % at 5.96 µM | actives 67% (n = 2,000) | AID 2803;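 note: 0% = protein with DMSO and 100% = wells lacking protein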
# * marks the source's active call; other numbers are inactive results; / = no result shown. An excerpt weighted towards active compounds, which were near 1.3% of everything screened. Cut-off read from the data, not from the text of the source, unless noted: active = inhibition above about 43%; inactive = the rest.
SMILES,Fam108B inh,PREPL inhibitor,PME-1 inh,LYPLA2 counter,LYPLA1 counter,LYPLA1 conf,LYPLA2 confirm,others
COc1ccccc1-c1nnc(C2CCN(S(=O)(=O)c3ccc([N+](=O)[O-])cc3)CC2)o1,2,18,2,75*,2,/,72*,LYPLA2 ABPP=58*
O=C(COc1ccc(Br)cc1)Nc1ccc(Cc2ccncc2)cc1,-1,-37,-17,30*,23*,25*,22,
CCOC(=O)CCc1c(C)nc(SCc2ccc(C(=O)O)cc2)c(C#N)c1C,-1,-3,-1,43*,20*,39*,59*,
C(=N\n1cnnc1)/c1ccc(OCc2cccc3ccccc23)cc1,-4,50*,-6,52*,16*,20*,39*,PREPL inh cf=43
CCOc1ccccc1N1C(=O)c2ccc(S(=O)(=O)c3ccc(C(=O)O)cc3)cc2C1=O,-2,3,-4,3,3,/,/,
CCN1/C(=C/C=C/c2oc3ccc(-c4ccccc4)cc3[n+]2CC)Oc2ccc(-c3ccccc3)cc21,-11,67*,72*,64*,58*,-47,-176,PREPL inh cf=-12
CC(C)(C)c1cc(C(=O)N/N=C/c2ccc(-c3ccccc3[N+](=O)[O-])o2)n[nH]1,9,50*,32*,36*,26*,0,1,PREPL inh cf=19
O=C(NCc1cccs1)C1CCC(CNS(=O)(=O)c2cccc3nsnc23)CC1 (centres undefined),1,-7,0,9,-1,/,/,
O=c1[nH]n2c(=O)c3c([nH]c2c1N=Nc1cccc(C(F)(F)F)c1)CCCC3,9,55*,71*,1,16*,15*,/,PREPL inh cf=62*
O=C(CN1CCN(C(=O)c2ccco2)CC1)Nc1cc(C(F)(F)F)ccc1Cl,-3,4,0,11,91*,92*,/,
COc1ccc(CNc2nc3ccccc3n2C)c(OC)c1,9,15,10,2,-3,/,/,
COc1ccccc1NC(=O)c1sc2nc(C)cc(C)c2c1N,1,-2,4,3,3,/,/,
Cc1nn(-c2ccccc2)c(C)c1/C=C/C(=O)OCC(=O)Nc1ccc(S(N)(=O)=O)cc1,/,5,-7,-10,-9,/,/,
CCCOc1ccc(C(=O)N/N=C/c2c[nH]c3ccc(Br)cc23)cc1,8,17,22,-6,-9,/,/,
O=C(CCCCCN1C(=O)c2ccccc2C1=O)Nc1ccc(S(=O)(=O)N2CCCCC2)cc1,-8,8,4,42*,26*,30*,41*,
COc1ccc(/C=N/NC(=O)CC(=O)NCc2cccnc2)cc1[N+](=O)[O-],13,20,2,-1,1,/,/,
Cc1noc(C)c1COc1ccc(C(=O)N2CCCC(C(F)(F)F)C2)cc1 (centres undefined),-1,-5,-5,3,-2,/,/,
Cc1nc2ccc(S(=O)(=O)NCC(=O)NCCc3ccc(Cl)cc3)cc2s1,-2,-20,10,6,-4,/,/,
COc1ccc(CC(C)N2CCN(c3cccc(C(F)(F)F)c3)CC2)cc1OC (centres undefined),4,9,0,31*,25*,32*,35*,
COc1ccc(N2CCN(C(=O)CNC(=O)c3cn(-c4ccccc4OC)c(=O)c4ccccc34)CC2)cc1,-1,14,3,76*,15*,26*,81*,
O=C(NCCNC(=O)c1cc(OCC(F)(F)F)ccc1OCC(F)(F)F)Nc1cccc(C(F)(F)F)c1,2,-9,-5,61*,33*,44*,50*,
Cc1[nH]c2ccc(C(=O)NCCN3CCCCCC3)cc2c1C,3,61*,0,-5,-1,/,/,PREPL inh cf=32
Cc1ccn2c(Nc3ccccc3C)c(-c3ccccn3)nc2c1,0,52*,4,8,4,/,/,PREPL inh cf=41
CCOC(=O)CCCSc1nc2sc3c(c2c(=O)[nH]1)CCC3,-1,5,-13,-3,0,/,/,
COC(=O)Cn1cc([N+](=O)[O-])nc1C,-6,13,-6,2,-1,/,/,
SMILES,Fam108B inh,PREPL inhibitor,PME-1 inh,LYPLA2 counter,LYPLA1 counter,LYPLA1 conf,LYPLA2 confirm,others
c1ccc(-c2nnc(-c3ccccn3)c(-c3ccccn3)n2)nc1,-3,1,1,2,-1,/,/,
CC(=O)c1sc(NC(=O)C2CCN(C(=O)c3ccccc3C)CC2)nc1-c1ccccc1,1,-6,10,27*,25*,32*,14,
CCn1c(=O)c(=O)[nH]c2cc(C(=O)N3CCN(Cc4ccc5c(c4)OCO5)CC3)ccc21,2,23,-5,6,1,/,/,
COc1ccc(C(=O)NC(=S)Nc2ccc(CN3CCOCC3)cc2)cc1Cl,-3,-13,2,60*,22*,21*,46*,
N#Cc1c(NC(=O)CSc2nc(N)cc(=O)[nH]2)sc2c1CCCC2,0,7,2,14,46*,47*,/,
COc1cc(/C=C(/C#N)c2ccc(F)cc2)ccc1Oc1ccc([N+](=O)[O-])cn1,0,11,-6,47*,-3,/,51*,LYPLA2 ABPP=19
COc1ccc([N+](=O)[O-])cc1N/C(=N/S(=O)(=O)c1ccccc1)c1ccccc1,1,13,-1,4,-1,/,/,
O=C1N=C(N2CCN(Cc3ccccc3)CC2)S/C1=C/c1cccs1,-3,-22,-3,47*,25*,36*,55*,
CC(C(=O)Nc1ccc2c(c1)OCO2)N1CCC(N2CCCCC2)CC1 (centres undefined),/,15,0,-5,-5,/,/,
CC(=O)N1CCN(C(=O)COC(=O)c2ccc(S(C)(=O)=O)cc2)CC1,/,0,/,/,/,/,/,
COC(=O)c1ccccc1-c1c2ccc(=N)cc-2oc2cc(N)ccc12,/,151*,150*,191*,170*,130*,155*,PREPL inh cf=151*
C#CCOCCOCCOCCNc1nc(N2CCN(C(=O)[C@H](Cc3cc4ccccc4[nH]3)n3cc([C@@H](N)C(C)CC)nn3)CC2)nc(N2CCN(C(=O)[C@H](Cc3cc4ccccc4[nH]3)n3cc([C@@H](N)Cc4ccc(O)cc4)nn3)CC2)n1 (some centres undefined),-19,58*,-28,-20,17*,34*,/,PREPL inh cf=57*
